Here are results for 14 compounds from PubChem BioAssay (NCATS).

Molecules are shown by their SMILES. Where “and” joins values, the source holds several entries; their conditions need not be identical. Equal entries are not always repeated. Records with an inconclusive call do not appear. Calls of active or inactive are those of the source. Unless noted, the call rests on the fitted dose curve; in most records, active means well fitted curve in the direction sought with a large enough effect; inconclusive means small, poorly fitted or top-dose-only effect, or another doubt; inactive means no such curve, though single readings can be large; an effect the other way counts as inactive or inconclusive.

Assay [1] addresses Glucagon-like peptide 1 receptor (Homo sapiens) (UniProt P43220). The assay can be described thus: qHTS of GLP-1 Receptor Agonists: LOPAC Validation (AID 624148).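 Further: 0% is about no effect; higher luminescence signal means agonism.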 The gist of the method:
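HEK293 cells stably co-expressing GLP-1R and a cAMP-responsive luciferase reporter, plated 12 hours before compound, then incubated 4-6 hr at 37 deg C. Luminescence read 12 min after detection reagent.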

Assay [2] can be described thus: qHTS of Nrf2 Activators: LOPAC Validation (AID 624149). Further: 0% is about no effect. The procedure, abridged: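 AREc32_Fluc cells, 1000/well in OPTI-MEM with 5% FBS, grown overnight, then exposed to compounds for 24 hr at 37 deg C, 5% CO2. ARE-driven firefly luciferase read by Steady-Glo luminescence after 30 min at RT.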
Assay [3] can be described thus: HTS Assay for Allosteric Antagonists of the Human D2 Dopamine Receptor: Hit Validation in HTRF (AID 624455).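 Further: stable D1 dopamine receptor cell line scored for blocking the D1 response; on the % scale 0 is the no-effect control and ±100 the full control effect.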 The procedure, abridged: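 Hit validation in cells stably expressing the D1 dopamine receptor, run in HTRF format. Compounds were tested for their ability to inhibit the D1-mediated response.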
A short description of assay [4]: qHTS assay for small molecule agonists of the antioxidant response element (ARE) signaling pathway (AID 651741; active means well fitted activation curve with a large enough effect in the signal ratio; the % refers to the signal ratio; further: % of control where 0% means no effect). The procedure, abridged:
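CellSensor ARE-bla HepG2 cells (2,000/well) carrying ARE-driven beta-lactamase, exposed 16 h at 37 C. LiveBLAzer B/G FRET substrate added for 2 h at room temperature; fluorescence intensity read.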

Assay [5] is described as follows: qHTS assay for small molecule activators of the p53 signaling pathway (AID 651743; active means well fitted activation curve with a large enough effect in the signal ratio, not every such curve was filed as active; the % refers to the signal ratio; further: % of control where 0% means no effect). The following applies: HCT-116 p53RE-bla, beta-lactamase FRET ratio, 16 h; activation: stronger effect = higher value. The procedure, abridged:
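p53RE-bla HCT-116 cells carrying a beta-lactamase reporter under p53 response elements were exposed to compounds for 16 hours at 37 C. Reporter activity read as fluorescence after 2 hours at room temperature with LiveBLAzer B/G FRET substrate.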

The target in assay [6] is Tumor necrosis factor (Homo sapiens) (UniProt P01375). The assay can be described thus: qHTS assay to identify small molecules that stimulate Tumor Necrosis Factor-alpha (TNF-alpha) secretion (AID 651757; active means well fitted curve in the direction sought with a large enough effect in the signal ratio; the % refers to the signal ratio; further: 0% is about no effect). The procedure, abridged:
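THP-1 cells (3000/well) exposed to compounds 17 hrs at 37 C. Secreted TNF-alpha detected by HTRF with cryptate- and XL665-labeled anti-TNF-alpha antibodies after 3 hr at room temperature.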

A short description of assay [7]: qHTS assay for environmental chemicals that activate the Aryl hydrocarbon Receptor (AhR) signaling pathway (AID 651777). Further: % of control where 0% means no effect; nearly all actives have a fitted effect of over 15% in size. Particulars: 1A2-DRE human hepatoma cells, luciferase, 24 h; activation: stronger effect = higher value. The gist of the method: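 Quantitative HTS in stably transfected human liver-derived cells whose luciferase gene sits downstream of the CYP1A2 promoter and dioxin response element. After 24 hr exposure at 37 C, One-Glo luminescence was measured.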

The target in assay [8] is Peroxisome proliferator-activated receptor alpha (Homo sapiens) (UniProt Q07869). The assay can be described thus: qHTS assay for small molecule agonists of the peroxisome proliferator-activated receptor alpha (PPARalpha) signaling pathway (AID 651778). Further: % of control where 0% means no effect. Particulars: PathHunter PPARalpha complementation, chemiluminescence, 6 h; max response: stronger effect = higher value. The procedure, abridged:
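Enzyme-fragment complementation assay in which ligand-bound PPARalpha translocates and forms an active enzyme that generates chemiluminescence. Cells were plated overnight, exposed to compound for 6 hr at 37 C, and then given detection reagent for 60 min at room temperature.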

The nature of assay [9]: Cytotoxicity counterscreen for NFkB agonists and antagonists (AID 624476). Further: on the % scale 0 is the no-effect control and ±100 the full control effect.
Assay [10] in a line: qHTS Assay for Identification of Small Molecule Agonists for NFkB Signaling Pathway. (AID 624478). Further: 0% is about no effect. The procedure, abridged:
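NFkB-bla ME-180 cells carry a beta-lactamase reporter. They received compound plus TNF alpha at 10 pM final (its EC50) for 5 h at 37 C. Reporter activity was read as 460/530 nm emission ratio after 2 h LiveBLAzer substrate loading.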

The nature of assay [11]: qHTS Assay for Identification of Small Molecule Antagonists for NFkB Signaling Pathway. (AID 624479; calls by dose curve;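 further: pathway stimulated with TNF alpha; on the % scale 0 is the no-effect control and ±100 the full control effect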).
Assay [12] is described as follows: Cell Proliferation Assay against the TMD8 Cell Line (AID 651645).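 Further: cells exposed to compound for 48 h before reading.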 The following applies: TMD8 DLBCL cell line proliferation/viability; at 46.1 µM (top of the series) unless noted. The gist of the method:
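Cell viability of the ABC DLBCL line TMD8 is measured by CellTiter-Glo luminescence following a 48-hour incubation with compound. Percent activity uses DMSO as 100% and 9.2 uM bortezomib (final) as 0%.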

Assay [13] in a line: Cell Proliferation Assay against the HBL1 Cell Line (AID 651646).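 Further: cells exposed to compound for 48 h before reading.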 The following applies: HBL1 DLBCL cells; at 46.1 µM (top of the series) unless noted. The procedure, abridged:
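HBL1 ABC DLBCL cells, 500/well in RPMI with 5% FBS, treated for 48 h at 37C. Viability read by CellTiter-Glo luminescence, normalized to DMSO as 100% and 9.2 uM bortezomib as 0%.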

Assay [14] is described as follows: Cell Proliferation Assay against the TMD8 Cell Line (Caspase readout at 16 hrs) (AID 651712). The gist of the method:
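TMD8 cells in RPMI with 5% FBS were treated with compound for 16 h at 37 C, then caspase 3/7 activation was read by Caspase-Glo luminescence. Percent activity was scaled to DMSO (0%) and 9.2 uM bortezomib final (100%).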

The nature of assay [15]: Cell Proliferation Assay against the TMD8 Cell Line (Caspase readout at 8 hrs) (AID 651713).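 Further: 0% = DMSO and 100% = 9.2 µM bortezomib caspase signal.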 The procedure, abridged: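 TMD8 cells in RPMI plus 5% FBS were treated with compound for 8 h at 37C. Caspase 3/7 activation was read by Caspase-Glo luminescence. Percent activity was scaled from DMSO (0%) to 9.2 uM bortezomib final (100%).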
Assay [16] is described as follows: qHTS assay for small molecule activators of the nuclear factor-kappa B (NF-kB) signaling pathway (AID 651749; active means well fitted activation curve with a large enough effect in the signal ratio; the % refers to the signal ratio; further: % of control where 0% means no effect). Particulars: NF-kB-bla ME-180 cells, beta-lactamase FRET ratio, 16 h; stronger effect = higher value. The procedure, abridged: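 NF-kB-bla ME-180 cells carrying a beta-lactamase reporter under an NF-kB response element, 2,000 cells/well, exposed to compound for 16 hr at 37C; FRET-based beta-lactamase fluorescence read-out of pathway activation.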

Sequence of Glucagon-like peptide 1 receptor (Homo sapiens) (P43220 whole entry, looked up): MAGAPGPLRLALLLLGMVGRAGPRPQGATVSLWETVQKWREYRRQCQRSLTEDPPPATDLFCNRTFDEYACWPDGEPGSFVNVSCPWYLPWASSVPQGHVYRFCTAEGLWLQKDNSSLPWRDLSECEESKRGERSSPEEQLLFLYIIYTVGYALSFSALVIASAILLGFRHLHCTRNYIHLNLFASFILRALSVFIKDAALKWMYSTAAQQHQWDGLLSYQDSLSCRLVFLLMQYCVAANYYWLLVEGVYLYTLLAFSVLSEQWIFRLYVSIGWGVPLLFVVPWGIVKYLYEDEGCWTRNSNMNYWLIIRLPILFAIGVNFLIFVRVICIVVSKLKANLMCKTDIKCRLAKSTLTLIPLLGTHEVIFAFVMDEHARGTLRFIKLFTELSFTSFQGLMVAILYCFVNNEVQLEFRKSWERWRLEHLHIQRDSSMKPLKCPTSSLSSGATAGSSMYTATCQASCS
Sequence of Peroxisome proliferator-activated receptor alpha (Homo sapiens) (Q07869 whole entry, looked up, the tested form may be a part): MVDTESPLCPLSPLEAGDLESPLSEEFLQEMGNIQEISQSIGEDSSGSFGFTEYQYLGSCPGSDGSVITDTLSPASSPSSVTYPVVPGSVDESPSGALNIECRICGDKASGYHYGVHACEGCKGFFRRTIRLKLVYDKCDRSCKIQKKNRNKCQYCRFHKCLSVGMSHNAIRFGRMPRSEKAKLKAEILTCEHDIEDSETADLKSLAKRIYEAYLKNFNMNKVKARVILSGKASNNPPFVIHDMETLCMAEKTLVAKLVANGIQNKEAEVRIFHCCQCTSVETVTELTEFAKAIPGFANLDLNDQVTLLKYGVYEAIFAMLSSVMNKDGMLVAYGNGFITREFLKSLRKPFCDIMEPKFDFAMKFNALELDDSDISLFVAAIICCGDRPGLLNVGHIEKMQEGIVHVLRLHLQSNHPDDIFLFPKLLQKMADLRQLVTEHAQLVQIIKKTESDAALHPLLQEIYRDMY
Sequence of Tumor necrosis factor (Homo sapiens) (P01375 whole entry, looked up): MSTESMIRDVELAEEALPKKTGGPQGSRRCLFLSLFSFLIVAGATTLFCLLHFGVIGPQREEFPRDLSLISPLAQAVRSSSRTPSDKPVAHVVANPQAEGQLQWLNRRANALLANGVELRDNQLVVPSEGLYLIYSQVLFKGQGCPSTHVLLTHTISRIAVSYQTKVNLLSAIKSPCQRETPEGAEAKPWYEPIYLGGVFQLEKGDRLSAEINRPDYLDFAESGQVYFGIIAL

Regarding `Cc1cc(C(C)(C)C)c(O)c(C)c1CC1=NCCN1`, the Potency entry in assay [1] and in [3] was “inactive” in each case. Moreover, the outcome in assay [2] was inactive.

On to `CN1CCC(=C2c3ccccc3C=Cc3ccccc32)CC1`, for which the Potency entry in [1] and in [3] was “inactive” in each case. In assay [2], the compound was classed as inactive.

Consider `CN(C)c1nc(N(C)C)nc(N(C)C)n1`, for which the Potency result in assay [1] and in [3] was “inactive” throughout. The compound was classed as inactive in [2].

Take `Cc1cc(C(C)(C)C)cc(C)c1CC1=NCCN1`: the Potency result in assay [1] and in [3] was “inactive” in each case. The call in assay [2] was inactive.

As for `NS(=O)(=O)c1cc2c(cc1Cl)NCNS2(=O)=O`, the Potency entry in [1], in assay [3] and in [4] was “inactive” each time. For the same compound, the compound was called inactive in assay [2] and in assay [6]. In addition, the activation in [5] is -0.393% (inactive) and 4.88% (inactive); in [7], 0.0029% (inactive) and 2.21% (inactive). Moreover, the max response in assay [8] was -0.533% (inactive) and -1.17% (inactive).

In the case of `Cn1ccc2cc3c(cc21)CCN3C(=O)Nc1cccnc1`, the Potency result in assay [1], in assay [3], in assay [9], in assay [11], in assay [14] and in assay [15] was “inactive” in each case. The call in assay [2] and in assay [10] was inactive. Moreover, the viability (% of control) in assay [12] is 102%. In [13], the viability, percent of control worked out at 88.1%.

On to `CCC1(c2ccccc2)C(=O)NCNC1=O`, for which the Potency result in assay [1], in assay [3] and in assay [4] was “inactive” in each case. In addition, the outcome in assay [2] and in assay [6] was inactive. For the same compound, the activation in assay [5] was -3.22% (inactive) and -3.23% (inactive); in [16], 0.499% (inactive) and -0.837% (inactive); in assay [7], -1.18% (inactive) and 8.62% (inactive). In [8], the max response is -5.03% (inactive) and -3.26% (inactive).

With `CCCCc1oc2ccccc2c1C(=O)c1cc(I)c(OCCN(CC)CC)c(I)c1`, the Potency entry in assay [1] and in assay [3] was “inactive” throughout. For the same compound, the compound was called inactive in assay [2].

For the compound `O=C1N(c2ccccc2)c2ccccc2C1(Cc1ccncc1)Cc1ccncc1`, the Potency entry in assay [1] and in [3] was “inactive” throughout. For the same compound, the compound was called inactive in assay [2].

Take `CN(C)CCCN1c2ccccc2CCc2ccc(Cl)cc21`: the Potency entry in [1] and in assay [3] was “inactive” each time. In addition, the result in assay [2] was inactive.

For the compound `Clc1ccccc1C(c1ccccc1)(c1ccccc1)n1ccnc1`, the Potency result in assay [1] and in assay [3] was “inactive” throughout. Also, the compound was called inactive in assay [2].

As to `COc1ccccc1OCC(O)CN1CCN(CC(=O)Nc2c(C)cccc2C)CC1` (stereo not given), the Potency entry in assay [1] and in assay [3] was “inactive” throughout. Besides, the call in assay [2] was inactive.

Regarding `CC(C)Cc1ccc(C(C)C(=O)O)cc1` (stereo not given), the Potency entry in assay [1], in [3] and in assay [4] was “inactive” throughout. In addition, the outcome in assay [2] was inactive. Moreover, the activation is -2.52% (inactive) in assay [5], -1.23% (inactive) in assay [16] and -1.21% (inactive) in assay [7]. Besides, in assay [8], the max response was -0.128% (inactive).

For the compound `COc1cc2nc(N3CCN(C(=O)C4COc5ccccc5O4)CC3)nc(N)c2cc1OC` (stereo not given), the Potency entry in assay [1] and in [3] was “inactive” in each case. The call in assay [2] was inactive.
